From PubChem
TLR4-MyD88 BLA – inhibitors of human TLR4-MyD88 binding | 0.18% of 200,000 active | HeLa CL3-4 TLR4/MyD88 BLA complementation, FRET ratio | O00206+Q99836 | AID 861 | inhibition, % at 8.4 µM; in the data active = inhibition above about 25%;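 note: 0% = vehicle and 100% = reference inhibitor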
NOD2 RIPK2 PPI – blocks binding of human NOD2 to RIPK2 | O43353 | CHO BLA complementation NOD2-RIPK2, CCF4 ratio | inhibition, % at 4.98 µM | 0.38% of 360,000 active | AID 624267; in the data active = inhibition above about 21%;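 note: 0% = vehicle only and 100% = reference blocker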
Target sequence (O43353 whole entry, looked up): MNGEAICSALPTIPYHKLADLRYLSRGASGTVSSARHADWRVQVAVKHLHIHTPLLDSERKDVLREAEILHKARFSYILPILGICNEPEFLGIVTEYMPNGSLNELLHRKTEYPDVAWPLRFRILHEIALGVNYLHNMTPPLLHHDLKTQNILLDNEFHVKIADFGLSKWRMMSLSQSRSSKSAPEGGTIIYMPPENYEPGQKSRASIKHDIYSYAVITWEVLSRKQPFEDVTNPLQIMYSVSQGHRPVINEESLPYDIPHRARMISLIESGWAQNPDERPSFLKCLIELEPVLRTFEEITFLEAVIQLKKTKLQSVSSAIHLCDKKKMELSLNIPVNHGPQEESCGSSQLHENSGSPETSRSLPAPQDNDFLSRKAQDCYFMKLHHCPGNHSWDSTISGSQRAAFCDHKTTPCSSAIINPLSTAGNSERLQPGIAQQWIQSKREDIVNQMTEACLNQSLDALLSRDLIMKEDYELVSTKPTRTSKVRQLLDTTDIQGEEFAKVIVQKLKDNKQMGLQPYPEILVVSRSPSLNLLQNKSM
TLR9-MyD88 inh – TLR9-MyD88 interaction inhibition; Q9NR96+Q99836; CHO BLA complementation TLR9-MyD88, CCF4 FRET ratio; inhibition, % at 4.98 µM; 0.21% of 340,000 active;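 active = inhibition above the mean over all tested compounds plus 3 SD, cut at about 21% in these data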;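 note: 0% = DMSO only wells and 100% = clavulanate BLA inhibitor control wells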
ABHD5-PLIN5 inh – blocks binding of human ABHD5 to perilipin-5 | Split G. princeps luciferase complementation, luminescence, 4 h | inhibition, % at 4 µM | 0.78% of 360,000 active | AID 602281;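 active = inhibition above the mean inhibition across every tested compound plus 3 SD, cut at about 22% in these data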;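 note: 0% = DMSO only wells and the 100% control is not disclosed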
Exocytosis inh – lytic granule exocytosis inhibition; inhibition, % at 10 µM; TALL-104 LAMP-1 surface exposure, flow cytometry; cells stimulated with thapsigargin and PMA; 0.66% of 360,000 active;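 active = inhibition above about 55%, limit read from the data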
PRMT1 inh – blocks human protein arginine methyltransferase 1; 1.3% of 370,000 active; inhibition, % at 2.79 µM; recombinant PRMT1, activity-based probe fluorescence polarization; Q99873;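 active = inhibition above about 21% made by adding two undisclosed values, limit read from the data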
Granule exo CP1 – lytic granule exocytosis inhibition | 11% of 1,500 active | shares compounds with Exocytosis inh | inhibition, % at 10 µM | TALL-104 cells, LAMP-1 externalization, flow cytometry; stimulated with PMA plus thapsigargin | AID 651954; in the data active = inhibition above about 60%;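 note: 0% = stimulated vehicle wells and 100% = unstimulated wells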
Active calls of the source: *. Sampled rows, rich in hits. Any-hit rate of the full collection: about 2.6%.

Fc1ccc(Nc2nc(NCc3ccco3)c3ccccc3n2)cc1 was read as NOD2 RIPK2 PPI -3, TLR9-MyD88 inh 5, ABHD5-PLIN5 inh 9, Exocytosis inh 86*, PRMT1 inh 3 and Granule exo CP1 5.
For Nc1c(Cl)cc(-c2csc(NC(CO)c3nc4ccccc4n3CCOCCO)n2)cc1Cl (stereo not given) the results were NOD2 RIPK2 PPI -2, TLR9-MyD88 inh 1, ABHD5-PLIN5 inh -16, Exocytosis inh 70*, PRMT1 inh 5 and Granule exo CP1 -1.
CC1(C)CC(=O)C2=C(C1)Nc1ccccc1NC2c1ccccc1F (stereo not given) was read as NOD2 RIPK2 PPI 0, TLR9-MyD88 inh -10, ABHD5-PLIN5 inh -2, Exocytosis inh -5 and PRMT1 inh 5.
Screening O=C(NN=Cc1ccccc1Cl)C(=O)Nc1cccc(C(F)(F)F)c1 returned PRMT1 inh 1.
`Cc1cccc2c1-c1sc(C(=O)NCCCN3CCC(C)CC3)cc1CO2` gave NOD2 RIPK2 PPI 0, TLR9-MyD88 inh 7, ABHD5-PLIN5 inh 12, Exocytosis inh 79*, PRMT1 inh -4 and Granule exo CP1 9.
Screening CCN(CC)S(=O)(=O)c1cccc2cccnc12 returned TLR4-MyD88 BLA -3, NOD2 RIPK2 PPI 0, TLR9-MyD88 inh 5, ABHD5-PLIN5 inh -4, Exocytosis inh -1 and PRMT1 inh 0.
Cc1cc(NC(C)c2ccccc2)n2ncc(-c3ccccc3)c2n1 (stereo not given) was read as NOD2 RIPK2 PPI -7, TLR9-MyD88 inh -5, ABHD5-PLIN5 inh -11, Exocytosis inh 95*, PRMT1 inh -1 and Granule exo CP1 18.
For COc1cccc(/C=C/C(=O)OCC(=O)c2ccc3c(c2)NC(=O)CO3)c1 the results were NOD2 RIPK2 PPI -3, TLR9-MyD88 inh -6, ABHD5-PLIN5 inh -5, Exocytosis inh -1 and PRMT1 inh -1.
`COc1ccc(/C=C2/SC(=S)N(Cc3ccccc3)C2=O)cc1O` gave NOD2 RIPK2 PPI -4, TLR9-MyD88 inh 6, ABHD5-PLIN5 inh 5, Exocytosis inh -24 and PRMT1 inh 10.
For CCCCCCCCN1C(=O)[C@@H](CC(=O)N2CCCCC2)C[C@@]2(C(=O)OC)C1=C[C@H](C(C)(C)C)O[C@@H]2C the results were PRMT1 inh 5.
CN(Cc1ccccc1)c1ncnc2sccc12 was read as NOD2 RIPK2 PPI -4, TLR9-MyD88 inh 3, ABHD5-PLIN5 inh 7, Exocytosis inh 57*, PRMT1 inh -1 and Granule exo CP1 -3.
Screening O=C(Nc1ccc(S(=O)(=O)NCc2ccco2)cc1)c1ccc2ccccc2n1 returned TLR4-MyD88 BLA -2, NOD2 RIPK2 PPI -11, TLR9-MyD88 inh 8, ABHD5-PLIN5 inh 7, Exocytosis inh 98*, PRMT1 inh 2 and Granule exo CP1 -9.
Screening CCC(=O)Nc1nonc1-c1nc2ccccc2n1CCC(C)C returned TLR4-MyD88 BLA -16, NOD2 RIPK2 PPI -18, TLR9-MyD88 inh -12, ABHD5-PLIN5 inh -4, Exocytosis inh 63*, PRMT1 inh -1 and Granule exo CP1 -6.
CC(=O)CCc1oc2ccc(C)cc2c1-c1ccc(C)o1 was read as TLR4-MyD88 BLA -3, NOD2 RIPK2 PPI -8, TLR9-MyD88 inh -9, ABHD5-PLIN5 inh 13, Exocytosis inh 91*, PRMT1 inh 5 and Granule exo CP1 -11.
`CC(C)c1nnc(NC(=O)CS(=O)(=O)Cc2ccccc2)s1` gave TLR4-MyD88 BLA -1, NOD2 RIPK2 PPI 4, TLR9-MyD88 inh 3, ABHD5-PLIN5 inh -6, Exocytosis inh -2 and PRMT1 inh -2.
Screening Oc1ccccc1-c1nc(NC2CCCC2)c2ccccc2n1 returned NOD2 RIPK2 PPI 4, TLR9-MyD88 inh 14, ABHD5-PLIN5 inh -10, Exocytosis inh 64*, PRMT1 inh 2 and Granule exo CP1 -5.
`O=S(=O)(c1ccc(F)cc1)N1CCCc2nc(-c3ccccc3)ccc21` gave PRMT1 inh -8.
`Clc1ccc(CN2CCc3c([nH]c4ccccc34)C2)cc1Cl` gave NOD2 RIPK2 PPI -2, TLR9-MyD88 inh -2, ABHD5-PLIN5 inh 13, Exocytosis inh 58*, PRMT1 inh -6 and Granule exo CP1 -4.
O=S1(=O)N[C@H](Cc2ccccc2)COc2cccc(NCCO)c21 was read as PRMT1 inh 0.
Screening CCOc1ccc(CN(C)CC(O)COC(c2ccc(OC)cc2)c2ccc(OC)cc2)cc1 (stereo not given) returned NOD2 RIPK2 PPI -14, TLR9-MyD88 inh -4, ABHD5-PLIN5 inh 7, Exocytosis inh 69*, PRMT1 inh -5 and Granule exo CP1 4.
`COC(=O)C1=C(C)N(Cc2ccco2)C(=O)N[C@@H]1c1ccc(Br)cc1` gave NOD2 RIPK2 PPI -9, TLR9-MyD88 inh -43, ABHD5-PLIN5 inh -6, Exocytosis inh 56*, PRMT1 inh 3 and Granule exo CP1 -4.
Screening CCCCCCSc1ccc(-c2nc3ccccn3c2NCCCC)cc1 returned NOD2 RIPK2 PPI 0, TLR9-MyD88 inh 6, ABHD5-PLIN5 inh -18, Exocytosis inh 70*, PRMT1 inh 1 and Granule exo CP1 7.
COc1cc(OC)c2c(-c3ccccc3)cc(=O)oc2c1C(CCN1CCOCC1)c1ccc2c(c1)OCO2 (stereo not given) was read as NOD2 RIPK2 PPI -3, TLR9-MyD88 inh 0, ABHD5-PLIN5 inh 13, Exocytosis inh 8 and PRMT1 inh -6.
Screening O=C(Nc1c2c(nn1-c1ccc(Cl)cc1)CS(=O)(=O)C2)c1ccccc1 returned NOD2 RIPK2 PPI -4, TLR9-MyD88 inh 4, ABHD5-PLIN5 inh -1, Exocytosis inh -2 and PRMT1 inh 5.
For CCc1c(C)c(C#N)c2nc3ccccc3n2c1Nc1c(C)n(C)n(-c2ccccc2)c1=O the results were TLR4-MyD88 BLA -3, NOD2 RIPK2 PPI -1, TLR9-MyD88 inh -2, ABHD5-PLIN5 inh -5, Exocytosis inh 64*, PRMT1 inh 0 and Granule exo CP1 -16.
For COc1ccc(C)cc1NC(=O)CCNS(=O)(=O)c1ccc2c(c1)CCC(=O)N2 the results were NOD2 RIPK2 PPI -8, TLR9-MyD88 inh -5, ABHD5-PLIN5 inh -10, Exocytosis inh -7 and PRMT1 inh -3.
COCc1[nH]nc2c1C(c1ccc(Br)cc1)N(c1ccc(OC)cc1)C2=O (stereo not given) was read as PRMT1 inh 2.
For OC(c1ccccc1)(c1ccccc1)C1CCN(CCCOc2ccccn2)CC1 the results were PRMT1 inh -1.
For NC(=O)C1CCN(C(=O)c2ccc3c(c2)S(=O)(=O)c2ccccc2C3=O)CC1 the results were NOD2 RIPK2 PPI -12, TLR9-MyD88 inh -6, ABHD5-PLIN5 inh 0, Exocytosis inh -11 and PRMT1 inh -1.
